# According to PubChem BioAssay (NCATS):
# Inconclusive results are not listed. A call without a number means that no potency is given here. Unmarked numbers belong to inactive results. The source made the active and inactive calls. The call rests on the fitted dose curve; in most records, active means well fitted inhibition curve with a large enough effect; inconclusive means small, poorly fitted or top-dose-only effect; inactive means no such curve, though single readings can be large or run the other way.
# Legend:
# [1] = test system: Zika virus NS2B-NS3 protease (unlinked complex); experiment: Primary screen GU Rhodamine qHTS for Zika virus inhibitors: Unlinked NS2B-NS3 protease assay (AID 1347159); conditions: Recombinant ZIKV NS2B-NS3 protease, Rhodamine110 substrate fluorescence; series mostly up to 107 µM; further: nearly all actives have a fitted effect of over 60% in size
# Method in brief: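 Buffer 10 mM Tris-HCl pH 8.0, 0.01% Tween 20. Unlinked protease 25 nM; compound preincubation 15 min, RT, protected from light. Substrate Rhod110, 1.5 microM; ~15% conversion in 15 min.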
# [2] = test system: Zika virus NS2B-NS3 protease (linked construct); experiment: Primary screen NINDS Rhodamine qHTS for Zika virus inhibitors (AID 1347160); conditions: purified NS2B-NS3 protease, Rhodamine110 substrate fluorescence; series mostly up to 57.1 µM; further: nearly all actives have a fitted effect of over 55% in size; further: potency means the concentration at half of the fitted maximal effect
# Method in brief: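 Aprotinin served as in-plate control. Conditions: 25 nM linked NS2B-NS3, pH 8.0 Tris buffer, titrated compounds, 15 min preincubation and 15 min reaction with 1.5 microM Rhod110 substrate at room temperature.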
smiles,measurement,setting,value
COCCCNC(=O)c1ccc(Cn2c(=O)c3ccccc3n(Cc3ccc(C(C)C)cc3)c2=O)cc1,Potency,[1],inactive
same,Potency,[2],inactive
CCCN1CCC=C(c2cc(-c3ccc(C)cc3)no2)C1,Potency,[1],inactive
same,Potency,[2],inactive
CCN(Cc1ccccc1)C(=O)Cn1c(=O)n(C)c2cnc(-c3ccccc3)nc21,Potency,[1],inactive
same,Potency,[2],inactive
CC1CCCC[C@H]2C(=O)C=C[C@H](O)[C@@H]2CC(=O)O1 (stereo not given in full),Potency,[1],inactive
same,Potency,[2],inactive
CC(=O)O[C@H]1CC(C)(C)CC2[C@]13CO[C@@]21CCC2[C@@]4(C)CC[C@H](O[C@@H]5OC[C@H](O[C@@H]6O[C@H](CO)[C@@H](O)[C@H](O)[C@H]6O[C@@H]6OC[C@@H](O[C@@H]7O[C@H](CO)[C@@H](O)[C@H](O)[C@H]7O)[C@H](O)[C@H]6O)[C@H](O)[C@H]5O[C@@H]5O[C@H](CO)[C@@H](O)[C@H](O)[C@H]5O)[C@@](C)(CO)C4CC[C@@]2(C)[C@]1(C)C[C@H]3O (stereo not given in full),"activity change, negative = inhibition",[1],0.509% [at 19.1 µM]
same,"activity change, negative = inhibition",[2],-9.67% [at 10.7 µM]
C=C1/C(=C/C=C2\CCC[C@@]3(C)C2CCC3[C@H](C)/C=C/[C@@H](O)C2CC2)C[C@@H](O)C[C@@H]1O (stereo not given in full),Potency,[2],inactive
CN(C)C(=O)Nc1cccc(-c2ccc(N(C)C)cc2)c1,Potency,[1],inactive
same,Potency,[2],inactive
O=C1Nc2ccccc2-c2nc3ccccc3c(=O)n2-c2c(O)cccc21,Potency,[1],inactive
same,Potency,[2],inactive
COc1cc(N2CCC(O)CC2)ccc1Nc1nc(Nc2ccccc2S(=O)(=O)C(C)C)c2[nH]cnc2n1,Potency,[2],inactive
C[C@H]1CC[C@@]2(OC1)O[C@H]1CC3[C@@H]4CC[C@@H]5C[C@@H](O[C@@H]6O[C@H](CO)[C@@H](O[C@@H]7O[C@H](CO[C@@H]8OC[C@@H](O)[C@H](O)[C@H]8O)[C@@H](O[C@@H]8O[C@H](CO)[C@H](O)[C@H](O)[C@H]8O)[C@H](O)[C@H]7O)[C@H](O)[C@H]6O)CC[C@]5(C)C4CC[C@]3(C)[C@H]1[C@@H]2C (stereo not given in full),Potency,[2],inactive
CN1CCN(c2ccc(OC(F)(F)F)c(Nc3ncc4c(n3)-c3c(c(C(N)=O)nn3CCO)CC4)c2)CC1,Potency,[1],inactive
same,Potency,[2],inactive
COc1cc(CCO)ccc1O[C@@H]1O[C@H](CO)[C@@H](O)[C@H](O)[C@H]1O,Potency,[1],inactive
same,Potency,[2],inactive
CCOc1ccc(S(=O)(=O)N2CCCCCC2)c2ccccc12,Potency,[2],inactive
C=C1C(=O)O[C@@H]2/C=C(\CO)CC/C=C(/C=O)C[C@@H](O)[C@@H]12,Potency,[1],inactive
same,Potency,[2],inactive
COC(=O)c1ccc(N2CCN(C)CC2)c(NC(=O)c2cccc(OC)c2)c1,Potency,[1],inactive
same,Potency,[2],inactive
C=C1C(=O)OC2/C=C(\CO)CC/C=C(\C=O)C(O)C(OC(=O)C(C)CC)C12 (stereo not given),Potency,[2],inactive
O=C(NCCN1CCN(c2cccc3ccc(O)cc23)CC1)c1ccc(F)cc1,Potency,[1],inactive
same,Potency,[2],inactive
CC(CCC1(O)OC2CC3C4CC=C5CC(O[C@@H]6O[C@H](CO)[C@@H](O[C@@H]7O[C@@H](C)[C@H](O)[C@@H](O)[C@H]7O)[C@H](O)[C@H]6O[C@@H]6O[C@@H](C)[C@H](O)[C@@H](O)[C@H]6O)CCC5(C)C4CCC3(C)C2C1C)CO[C@@H]1O[C@H](CO)[C@@H](O)[C@H](O)[C@H]1O (stereo not given in full),Potency,[2],inactive
COC(=O)C1=COC(O[C@@H]2O[C@H](CO[C@@H]3O[C@H](COC(=O)/C=C\c4ccc(O)cc4)[C@@H](O)[C@H](O)[C@H]3O)[C@@H](O)[C@H](O)[C@H]2O)C2C(CO)=CCC12 (stereo not given in full),Potency,[2],inactive
COC1CC(O[C@H]2CC[C@]3(C)C4CC[C@@]5(C)C(=O)[C@]4(CC[C@@H]3C2)CC[C@@H]5C2=CC(=O)OC2)OC(C)C1OC1OC(COC2OC(CO)C(O)C(O)C2O)C(O)C(O)C1O (stereo not given in full),Potency,[1],inactive
same,Potency,[2],inactive
CC(=O)OC1CC2(C)C(CCC(C)C23Cc2c(O)cc(CO)c(C=O)c2O3)C(C)(C)C1O (stereo not given),Potency,[1],inactive
same,Potency,[2],inactive
COc1ccc(C2(CNC(=O)c3ccc(NC(=O)c4ccco4)cc3)CCOCC2)cc1,Potency,[1],inactive
same,Potency,[2],inactive
COc1ccc(S(=O)(=O)N2CCC[C@H]2C(=O)Nc2cc(C)cc(C)c2)cc1,Potency,[1],inactive
same,Potency,[2],inactive
O=C(Nc1cccc2cccnc12)c1ccc(N2C(=O)[C@@H]3C4C=CC(C4)[C@@H]3C2=O)cc1,Potency,[2],inactive
CCCCc1c(-c2ccc(OC)cc2)[nH]c2nccnc12,Potency,[1],inactive
same,Potency,[2],inactive
C[C@@H](NC(=O)c1ccc(C#Cc2cccc(F)c2)cn1)C(C)(C)O,Potency,[1],inactive
same,Potency,[2],inactive
Cn1sc(=O)n(Cc2ccccc2)c1=O,Potency,[1],inactive
same,Potency,[2],inactive
C=C1C(=O)OC[C@@H]1C/C=C(\C)CC1CC(C)C(=O)O1 (stereo not given in full),Potency,[2],15.8 µM (active)
Cc1[nH]c2ccc(F)cc2c1-c1nc2c3cccnc3c3ncccc3c2[nH]1,Potency,[1],inactive
same,Potency,[2],inactive
O=C(Nc1ccc2[nH]c(=O)oc2c1)C(=O)N1CCC(Cc2ccc(F)cc2)CC1,Potency,[1],inactive
same,Potency,[2],inactive
COc1ccc(CN2CCN(CCCSc3cc(C(C)(C)C)c(O)c(C(C)(C)C)c3)CC2)c(OC)c1OC,Potency,[2],inactive
COC(=O)c1cc(Br)cnc1N1CCC(NC2CCCCC2)C(O)C1 (stereo not given),Potency,[2],inactive
COc1ccc([C@H]2OC[C@H]3O[C@@H](O[C@H]4[C@@H]2NC[C@@H]4O)[C@H](O)[C@H]3O)cc1,Potency,[1],inactive
same,Potency,[2],inactive
O=C(Cc1c(F)cccc1F)Nc1cc(OCc2ccc(Cl)cc2)ccn1,Potency,[1],inactive
same,Potency,[2],inactive
CNc1cc2[nH]c(=O)n(-c3ccc(NC(=O)NS(=O)(=O)c4ccc(Cl)s4)cc3)c(=O)c2cc1F,Potency,[1],inactive
same,Potency,[2],inactive
Cc1ccc(C(C)C)c(O[C@@H]2O[C@H](CO)[C@@H](O)[C@H](O)[C@H]2O)c1,Potency,[2],inactive
Cc1nc(C#Cc2ccnc(Cl)c2)c(C)n1-c1ccc(OC(F)(F)F)cc1,Potency,[1],inactive
same,Potency,[2],inactive
O=[N+]([O-])c1ccc(Oc2ccc3c(c2)CCC(c2ccccc2)O3)nc1 (stereo not given),Potency,[1],inactive
same,Potency,[2],inactive
CN(C)N(C)C(=O)[C@@]1(Cc2ccccc2)CCCN(C(=O)[C@@H](Cc2c[nH]c3ccccc23)NC(=O)C(C)(C)N)C1,Potency,[1],inactive
same,Potency,[2],inactive
C=C1C(=O)OC2/C=C(\COC(C)=O)CC/C=C(\C=O)CC(OC(=O)C(C)CC)C12 (stereo not given),Potency,[1],inactive
same,Potency,[2],inactive
CC[C@H]1CN(c2nc(N)c(C(N)=O)nc2Cl)CCN1C1CCN(Cc2ccc(Cl)cc2)CC1,Potency,[1],inactive
same,Potency,[2],inactive
